Source: PubChem BioAssay (Sanford-Burnham Center for Chemical Genomics)
CRFBP-R2 agonist: CRF-BP/CRF-R2 complex agonism. HEK293 CRF-R2/CRF-BP, calcium dye fluorescence (FLIPR); percent of saturating CRF peptide response. 350,000 compounds, 0.46% hits. activation, % at 13.2 µM;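 active = activation of at least 50%, plus an integration ratio under a set limit after plate pattern correction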;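 note: plate controls were neutral control wells without compound for no effect and CRF at EC100 for full effect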
aDG glyco act: alpha-DG glycosylation activation; Pro5-aDG cells, alpha-DG glycosylation AlphaScreen (IIH6); 0% Pro5, 100% B10-LARGE cell signal; activation, % at 10 µM; 360,000 compounds, 0.22% hits; AID 624168;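 active = activation of at least 8% versus controls, or a plate z-score of at least 8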;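 note: Pro5 are CHO cells carrying HIG-tagged alpha-DG that lacks glycosylation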
PfG6PD inh: PfG6PD (Plasmodium falciparum) enzyme inhibition | inhibition, % at 20 µM | 350,000 compounds, 0.78% hits | PfGluPho enzyme, NADPH resazurin-diaphorase fluorescence;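 active = inhibition reaching at least a set limit at 20 µM in the primary screen, cut at about 59% in these data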;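 note: 0% = DMSO wells with substrate and 100% = DMSO wells lacking glucose-6-phosphate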
CRFR2-BP antag: blocks CRF-induced signaling of the CRF-BP/CRF-R2 complex; HEK293 CRF-R2/CRF-BP, CRF-induced calcium fluorescence; inhibition, % at 11.8 µM; 350,000 compounds, 0.59% hits;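 active = inhibition of the ligand-induced calcium signal above about 50% at the single tested concentration, limit read from the data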
Cardio protect: protects H9c2 cardiomyocytes from peroxide injury; 360,000 compounds, 0.63% hits; protection from H2O2 cell death, % at 20 µM; H2O2 injury protection, ATPLite, 2 h;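 active = compounds giving at least 50% protection of heart cells from peroxide-induced death in the single-dose screen, raw or plate-pattern-corrected value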;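 note: 0% = DMSO wells with peroxide and 100% = DMSO wells without peroxide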
FAS TE block: blocks the thioesterase domain of human fatty acid synthase; recombinant FAS-TE, OMFH fluorogenic substrate, fluorescence endpoint; AID 602261; 360,000 compounds, 0.67% hits; inhibition, % at 15 µM; P49327;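 active = compounds whose normalised, plate-corrected inhibition of enzyme fluorescence in the single-dose primary screen is 50% or more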;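 note: 0% = DMSO with enzyme and 100% = substrate without enzyme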
FAS-TE conf: confirmation of human fatty acid synthase thioesterase inhibitors. shares compounds with FAS TE block. 2,300 compounds, 45% hits. inhibition, % at 15 µM. recombinant FAS-TE, OMFH fluorogenic substrate, fluorescence;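 active = compounds inhibiting the enzyme by at least 50% at 15 µM in any one of the replicates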;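 note: 0% = enzyme with DMSO only and 100% = wells lacking enzyme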
An asterisk follows results filed as active. Sampled rows, rich in hits. Any-hit rate of the full collection: about 3.2%.

CN(C(=O)CSc1nnc(-c2ccncc2)n1Cc1ccccc1)C1CCS(=O)(=O)C1 (stereo unspecified) was read as aDG glyco act 0, Cardio protect 4 and FAS TE block -6.
Screening CC1(C)C(=O)Nc2ccccc2N1C(=O)COC(=O)CNS(=O)(=O)c1ccc(Br)cc1Cl returned CRFBP-R2 agonist -3, aDG glyco act 0, PfG6PD inh 0, CRFR2-BP antag 8, Cardio protect -1 and FAS TE block 7.
`O=[N+]([O-])c1ccc(O)c(/C=N/Nc2ncnc3c2cnn3-c2ccccc2)c1` gave CRFBP-R2 agonist 0, aDG glyco act 0, PfG6PD inh -16, CRFR2-BP antag -4, Cardio protect 9, FAS TE block 56* and FAS-TE conf 28.
`COc1ccc(C(=O)N/C(=C\c2cccc([N+](=O)[O-])c2)C(=O)Nc2cccc(C(=O)O)c2)cc1` gave CRFBP-R2 agonist 2, aDG glyco act 0, PfG6PD inh -31, CRFR2-BP antag -6, Cardio protect 0 and FAS TE block 49.
`COc1ccc(-c2ccc3c(c2)S(=O)(=O)c2cccc(C(=O)N4CCN(c5c(Cl)cncc5Cl)CC4)c2C3=O)cc1OC` gave CRFBP-R2 agonist 9, aDG glyco act -1, PfG6PD inh 11, CRFR2-BP antag -5, Cardio protect 66*, FAS TE block 68* and FAS-TE conf -2.
Screening CCc1noc(C)c1C(=O)OC(C)C(=O)Nc1cc([N+](=O)[O-])ccc1OC (stereo unspecified) returned CRFBP-R2 agonist -1, aDG glyco act 0, PfG6PD inh 17, CRFR2-BP antag 12, Cardio protect 5, FAS TE block 75* and FAS-TE conf 33.
Cc1ccccc1CNC1CCCCC1 was read as CRFBP-R2 agonist 1, aDG glyco act 0, PfG6PD inh 4, CRFR2-BP antag 0, Cardio protect 8 and FAS TE block 0.
Screening COC(=O)COc1cccc(-n2cnnn2)c1 returned CRFBP-R2 agonist 1, aDG glyco act 0, PfG6PD inh -7, CRFR2-BP antag 7, Cardio protect 6 and FAS TE block -1.
Cc1ccc(O)c(NC(=O)c2cc([N+](=O)[O-])ccc2Cl)c1 was read as CRFBP-R2 agonist -2, aDG glyco act 1, PfG6PD inh 15, CRFR2-BP antag 3, Cardio protect 3, FAS TE block 54* and FAS-TE conf 60*.
CCN(CC)C(=O)CSc1nnnn1-c1ccc(F)c(Cl)c1 was read as CRFBP-R2 agonist 2, aDG glyco act 0, PfG6PD inh -3, CRFR2-BP antag -2, Cardio protect -6 and FAS TE block -1.
O=C(O)c1cc([N+](=O)[O-])ccc1NCCCc1ccccc1 was read as CRFBP-R2 agonist 2, aDG glyco act 0, PfG6PD inh 1, CRFR2-BP antag 34, Cardio protect -4 and FAS TE block 3.
`Oc1ccc(Cl)cc1Sc1cc(Cl)ccc1O` gave CRFBP-R2 agonist 5, aDG glyco act 0, PfG6PD inh -34, CRFR2-BP antag 16, Cardio protect -24, FAS TE block 88* and FAS-TE conf 98*.
Screening CC1=Nn2c(nnc2-c2n[nH]c3c2CCC3)SC1 returned CRFBP-R2 agonist 4, aDG glyco act 0, PfG6PD inh -1, CRFR2-BP antag 29, Cardio protect 16 and FAS TE block -4.
Cc1cc(N2CCN(c3ccccc3)CC2)n2ncnc2n1 was read as CRFBP-R2 agonist 0, aDG glyco act 0, PfG6PD inh 4, CRFR2-BP antag 2, Cardio protect -2 and FAS TE block -3.
For CCCC(C)c1nnc(NC(=O)c2cc(C(=O)OC)cc([N+](=O)[O-])c2)s1 (stereo unspecified) the results were CRFBP-R2 agonist -3, aDG glyco act 0, PfG6PD inh 50, CRFR2-BP antag -14, Cardio protect -10, FAS TE block 55* and FAS-TE conf 58*.
`Cc1nc(SCC(=O)Nc2nc3ccccc3s2)c(C#N)c(C)c1C` gave CRFBP-R2 agonist -1, aDG glyco act 0, PfG6PD inh 29, CRFR2-BP antag -8, Cardio protect -8 and FAS TE block 22.
Screening O=C(NCc1ccccc1)/C(=C\c1cccc([N+](=O)[O-])c1)NC(=O)c1ccco1 returned CRFBP-R2 agonist -1, aDG glyco act 1, PfG6PD inh -6, CRFR2-BP antag 5, Cardio protect -2, FAS TE block 68* and FAS-TE conf 76*.
`CCOC1=C2[C@H](c3ccccc3)N(S(=O)(=O)c3ccc(C)cc3)C(C(C)(C)C)[C@H]2n2c(=O)n(-c3ccccc3)c(=O)n2C1` (stereo partly specified) gave aDG glyco act 0, Cardio protect 0, FAS TE block 89* and FAS-TE conf 28.
For Cc1ccc(C(=O)O/N=C(\N)Cc2cccs2)cc1[N+](=O)[O-] the results were CRFBP-R2 agonist 0, aDG glyco act 0, PfG6PD inh 6, CRFR2-BP antag 14, Cardio protect -8, FAS TE block 62* and FAS-TE conf 76*.
COc1cccc(NC(=O)CN(c2ccc([N+](=O)[O-])cc2)S(=O)(=O)c2ccccc2)c1 was read as CRFBP-R2 agonist 0, aDG glyco act 0, PfG6PD inh 1, CRFR2-BP antag 16, Cardio protect 3 and FAS TE block 34.
Screening O=C(CSc1ccccn1)Nc1ccc(NC(=O)CSc2ccccn2)cc1 returned CRFBP-R2 agonist -4, aDG glyco act 0, PfG6PD inh -24, CRFR2-BP antag -5, Cardio protect -4 and FAS TE block -6.
Screening O=C(N/N=C/c1coc2ccc(Cl)cc2c1=O)c1cc(O)cc(O)c1 returned CRFBP-R2 agonist 0, aDG glyco act 0, PfG6PD inh 2, CRFR2-BP antag 0, Cardio protect -2, FAS TE block 67* and FAS-TE conf 41.
COc1ccc(C(=O)c2cc([N+](=O)[O-])ccc2N2CCOCC2)cc1 was read as CRFBP-R2 agonist -4, aDG glyco act 0, PfG6PD inh 28, CRFR2-BP antag -1, Cardio protect -1 and FAS TE block 23.
Cc1ccc2nc(-c3ccccn3)cc(C(=O)Nc3ccc(S(=O)(=O)N4CCOCC4)cc3)c2c1 was read as CRFBP-R2 agonist 0, aDG glyco act -1, PfG6PD inh -15, CRFR2-BP antag -18, Cardio protect 24 and FAS TE block 30.
